According to PubChem BioAssay (NCATS):
Several values for one entry are separate records, joined by “and”; a condition that tells them apart may be missing. Equal values may be shown once. Inconclusive results are not listed. Activity calls are given as the source filed them. Unless noted, calls follow the shape of the dose curve; as a rule, active = well fitted curve in the direction sought with a large enough effect; inconclusive = small, poorly fitted or top-dose-only effect, or another doubt; inactive = no such curve, though single readings can be large; an effect the other way counts as inactive or inconclusive.

Experiments:
[1] = molecular target: Arylsulfatase A (Homo sapiens) (UniProt P15289); experiment: qHTS screen for enhancers of Arylsulfatase A (ASA1): LOPAC Validation Assay (AID 720538)
Sequence of Arylsulfatase A (Homo sapiens) (P15289 whole entry, looked up): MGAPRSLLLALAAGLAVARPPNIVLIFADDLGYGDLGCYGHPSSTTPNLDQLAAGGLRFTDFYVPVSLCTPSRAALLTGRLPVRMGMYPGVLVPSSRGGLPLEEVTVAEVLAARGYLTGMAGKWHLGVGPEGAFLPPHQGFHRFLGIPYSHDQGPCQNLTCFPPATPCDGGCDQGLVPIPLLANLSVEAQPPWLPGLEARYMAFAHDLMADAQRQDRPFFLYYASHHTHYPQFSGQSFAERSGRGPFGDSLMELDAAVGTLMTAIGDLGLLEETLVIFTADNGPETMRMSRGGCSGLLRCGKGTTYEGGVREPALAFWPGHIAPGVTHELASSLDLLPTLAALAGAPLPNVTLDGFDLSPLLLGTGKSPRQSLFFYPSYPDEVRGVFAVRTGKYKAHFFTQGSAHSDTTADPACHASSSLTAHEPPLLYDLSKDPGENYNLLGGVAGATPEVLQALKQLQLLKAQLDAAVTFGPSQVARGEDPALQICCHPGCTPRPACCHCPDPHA
Method in brief: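 SV40-transformed skin fibroblasts from an MLD patient (ASA-I179S) were treated with compounds for 48h at 37 degree C, then lysed with 0.5mM pNCS final substrate for 14h at room temperature; NaOH stop, fluorescence read (Ex=525 nm; Em=598 nm).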

[2] = qHTS for compounds that reverse cellular toxicity of Amyloid beta (A-beta) peptide in yeast: LOPAC Validation Assay (AID 720559);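 also: plate controls were DMSO for no effect and equimolar ferric chloride plus clioquinol rescue for full effect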
Method in brief: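 Yeast cells expressing toxic A-beta were combined with pinned compounds in growth medium and incubated 48 hr at 30 C. Growth was read as absorbance at 600 nm and normalized to DMSO and to an equimolar FeCl3/clioquinol positive control.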

[3] = qHTS for Activators of Parkin Expression: LOPAC Validation Assay (NLuc Reporter) (AID 720572;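 also: 0% = DMSO and 100% = positive control compound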)
Method in brief: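 Cells harboring the Parkin-promoter coincidence reporter were treated for 24 h at seven concentrations. NLuc output was measured sequentially after the FLuc channel and scaled between DMSO and positive control values.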

[4] = qHTS for Activators of Parkin Expression: LOPAC Validation Assay (FLuc Reporter) (AID 720573;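 also: 0% = DMSO and 100% = positive control compounds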)
Method in brief: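 Neuronal cell line stably carrying FLuc/NLuc coincidence reporter under Parkin promoter; cells plated 24 h, then compounds added in 7-point dose response for 24 h at 37 C. FLuc luminescence read; normalized to DMSO and positive control (100%).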

[5] = molecular target: T1, Hexokinase-4 (Homo sapiens) + Glucokinase regulatory protein (Homo sapiens) (UniProt P35557+Q14397); experiment: qHTS assay for inhibitors of recombinant human GCK-GKRP interaction: Diaphorase-coupled assay (AID 743205); also: potency is read from the fitted curve at half-maximal effect
T1 sequence (P35557 whole entry, looked up): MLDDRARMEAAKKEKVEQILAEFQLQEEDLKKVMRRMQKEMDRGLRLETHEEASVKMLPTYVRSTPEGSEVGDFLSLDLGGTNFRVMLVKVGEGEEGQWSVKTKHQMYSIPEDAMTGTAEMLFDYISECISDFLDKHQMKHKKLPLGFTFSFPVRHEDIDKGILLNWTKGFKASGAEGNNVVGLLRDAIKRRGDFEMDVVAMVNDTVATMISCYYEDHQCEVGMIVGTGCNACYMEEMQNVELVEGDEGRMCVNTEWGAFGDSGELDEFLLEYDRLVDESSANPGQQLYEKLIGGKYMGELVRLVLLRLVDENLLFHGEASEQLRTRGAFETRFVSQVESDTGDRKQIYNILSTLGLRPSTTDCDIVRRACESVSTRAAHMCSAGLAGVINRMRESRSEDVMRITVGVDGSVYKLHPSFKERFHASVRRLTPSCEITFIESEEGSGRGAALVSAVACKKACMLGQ
T1 sequence (Q14397 whole entry, looked up): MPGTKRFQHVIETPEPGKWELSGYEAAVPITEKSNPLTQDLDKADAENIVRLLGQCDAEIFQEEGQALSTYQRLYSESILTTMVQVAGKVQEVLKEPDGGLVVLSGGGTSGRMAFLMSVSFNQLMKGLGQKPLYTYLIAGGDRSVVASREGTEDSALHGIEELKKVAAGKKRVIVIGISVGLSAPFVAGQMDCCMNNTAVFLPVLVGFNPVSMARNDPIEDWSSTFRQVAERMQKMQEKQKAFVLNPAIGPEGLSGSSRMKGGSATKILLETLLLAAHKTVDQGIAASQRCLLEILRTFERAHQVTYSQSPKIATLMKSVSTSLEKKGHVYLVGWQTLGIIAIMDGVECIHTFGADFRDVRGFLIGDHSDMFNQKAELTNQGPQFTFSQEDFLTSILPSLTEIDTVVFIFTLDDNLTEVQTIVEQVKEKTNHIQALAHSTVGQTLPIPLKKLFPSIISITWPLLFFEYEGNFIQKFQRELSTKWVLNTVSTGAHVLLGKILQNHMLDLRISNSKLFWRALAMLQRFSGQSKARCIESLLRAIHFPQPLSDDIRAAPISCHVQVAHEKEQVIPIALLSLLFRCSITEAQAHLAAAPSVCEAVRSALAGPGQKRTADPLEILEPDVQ
Method in brief: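 GST-GCK (10 nM) with FLAG-GKRP (10 nM), 5 mM glucose and 0.4 mM ATP in pH 7.6 Hepes; compounds preincubated 20 min with substrate. G6PDH/diaphorase coupling converts resazurin to resorufin, read kinetically (ex 525/em 590 nm) for 30 min.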

[6] = molecular target: T1, Hexokinase-4 (Homo sapiens) + Glucokinase regulatory protein (Homo sapiens); experiment: qHTS assay for inhibitors of recombinant human GCK-GKRP interaction: ADP-Glo assay (AID 743206); also: potency is read from the fitted curve at half-maximal effect
Method in brief: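 Pin-transferred compounds meet a 15 nM GST-GCK/15 nM FLAG-GKRP/2 uM S6P mix (dispense concentrations). ATP is then added to 0.4 mM final with 5 mM glucose, and the reaction runs 60 min at room temperature. ADP is quantified luminescently.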

[7] = molecular target: T1, Hexokinase-4 (Homo sapiens) + Glucokinase regulatory protein (Homo sapiens); experiment: qHTS assay for inhibitors of recombinant human GCK-GKRP interaction: HTRF assay (AID 743207); also: potency is read from the fitted curve at half-maximal effect
Method in brief: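 GST-GCK and FLAG-GKRP (5 nM each) were combined with 2 uM S6P in pH 7.1 Hepes/MgCl2/KCl/DTT buffer, then compound and anti-FLAG XL665/anti-GST K antibodies were added. After 60 min at room temperature, HTRF 665/615 nm emission was read.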

[8] = qHTS Assay for Identifying Gametocytocidal Compounds (AID 743244); also: potency is read from the fitted curve at half-maximal effect;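 as to max response: % is scaled to controls: 0 for no effect and ±100 for the full control effect; actives lower the fluorescent signal which means gametocytes are killed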; settings: P. falciparum 3D7 stage III-V gametocytes, alamarBlue, 72 h; max response: stronger effect = lower value
Method in brief: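 Using 20,000 stage III–V 3D7 gametocytes per well, compounds were incubated 72 h under 37 °C/5% CO2. Viability was then assessed by 24 h alamarBlue reduction, measured fluorometrically at 525/598 nm.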

[9] = qHTS for small molecule inhibitors of Yes1 kinase: Counter Assay (AID 686950);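 also: no kinase present so only ADP-Glo detection of a fixed ADP amount is tested; luminescence from ADP-Glo reporting ADP in a fixed ATP and ADP mixture; 0% = DMSO wells with ATP plus ADP and -100% = ATP-only wells without ADP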
Method in brief: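 Measuring interference with ADP-Glo, the assay ran 60 min at room temperature on an ATP/ADP mix lacking enzyme. Values were normalized to ATP-plus-ADP (maximum) and ATP-only (minimum) DMSO controls.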

[10] = qHTS profiling for inhibitors of Plasmodium falciparum (3D7) proliferation (AID 743322; call rule not given here;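 also: infected erythrocytes exposed to compound for 72 h before lysis; 100% = DMSO vehicle wells and 0% = 0.29 µM artemisinin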); settings: P. falciparum 3D7 proliferation, at 28.7 µM (top of the series)
Method in brief: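 Parasite DNA was quantified by SYBR Green I fluorescence (ex 485, em 535 nm) after overnight lysis in saponin/Triton buffer at room temperature. Cultures at 0.3% parasitemia and 2.5% hematocrit were first exposed to compound for 72 h at 37 C; signals were normalised to artemisinin (0.29 uM) and vehicle wells.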

[11] = molecular target: Tyrosine-protein kinase Yes (Homo sapiens) (UniProt P07947); experiment: qHTS for small molecule inhibitors of Yes1 kinase: Primary Screen (AID 686947);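 also: plate controls were DMSO with enzyme for no effect and no-enzyme DMSO wells for full effect; nearly all actives have a fitted effect of over 60% in size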
Sequence of Tyrosine-protein kinase Yes (Homo sapiens) (P07947 whole entry, looked up): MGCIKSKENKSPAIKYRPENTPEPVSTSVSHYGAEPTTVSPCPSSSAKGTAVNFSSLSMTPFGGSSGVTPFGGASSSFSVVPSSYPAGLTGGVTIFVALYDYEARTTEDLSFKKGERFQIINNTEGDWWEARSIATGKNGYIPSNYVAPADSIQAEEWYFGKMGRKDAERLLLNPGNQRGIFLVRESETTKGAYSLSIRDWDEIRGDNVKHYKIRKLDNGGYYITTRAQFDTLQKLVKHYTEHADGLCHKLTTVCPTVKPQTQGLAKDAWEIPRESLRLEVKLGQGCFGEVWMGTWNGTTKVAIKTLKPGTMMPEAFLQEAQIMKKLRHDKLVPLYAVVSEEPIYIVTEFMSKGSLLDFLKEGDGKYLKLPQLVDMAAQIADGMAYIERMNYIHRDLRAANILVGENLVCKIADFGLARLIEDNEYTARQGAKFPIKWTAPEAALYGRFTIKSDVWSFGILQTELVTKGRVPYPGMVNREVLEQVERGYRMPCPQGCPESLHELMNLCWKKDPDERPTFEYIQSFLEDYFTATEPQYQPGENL
Method in brief: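 ADP-Glo luminescence reports ADP formed by 4 nM Yes1 phosphorylating poly(E4Y) (0.3 mg/mL) with 0.1 mM ATP for 60 min at room temperature, following 20 min compound preincubation; normalised between DMSO wells with and without enzyme.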

COc1ccccc1N1CCN(CC(O)COc2cccc3ccccc23)CC1 (stereo not drawn)
inactive: Potency [1] | outcome [2] | outcome [3] | Potency [4] | Potency [5] | Potency [6] | Potency [7] | max response [8] 7.63% and 7.03%

CC1COc2c(N3CCN(C)CC3)c(F)cc3c(=O)c(C(=O)O)cn1c23 (stereo not drawn)
inactive: Potency [1] | outcome [2] | outcome [3] | Potency [4] | Potency [5] | Potency [6] | Potency [7] | max response [8] 18.2% and 27.4%

CS(=O)(=O)CCNCc1ccc(-c2ccc3ncnc(Nc4ccc(OCc5cccc(F)c5)c(Cl)c4)c3c2)o1
inactive: outcome [9] | max response [8] -3.58% and 12%
0.561%: remaining parasite growth % (stronger effect = lower value) [10]

CCN1CCCC1CNC(=O)c1cc(S(=O)(=O)CC)c(N)cc1OC (stereo not drawn)
inactive: Potency [1] | outcome [2] | outcome [3] | Potency [4] | Potency [5] | Potency [6] | Potency [7] | max response [8] -5.68% and 24.9%

Cc1ccc(C(=O)Nc2ccc(S(=O)(=O)O)c3cc(S(=O)(=O)O)cc(S(=O)(=O)O)c23)cc1NC(=O)c1cccc(NC(=O)Nc2cccc(C(=O)Nc3cc(C(=O)Nc4ccc(S(=O)(=O)O)c5cc(S(=O)(=O)O)cc(S(=O)(=O)O)c45)ccc3C)c2)c1
active: Potency [5] 28.2 µM | Potency [6] 5.62 µM | Potency [7] 17.8 µM
inactive: Potency [1] | outcome [2] | outcome [3] | Potency [4] | max response [8] 35.1% and 2.76%

CN(C)CCCN1c2ccccc2CCc2ccc(Cl)cc21
inactive: Potency [1] | outcome [2] | outcome [3] | Potency [4] | Potency [5] | Potency [6] | Potency [7]

O=c1c(O)c(-c2ccc(O)c(O)c2)oc2cc(O)cc(O)c12
inactive: outcome [9] | outcome [2] | Potency [5] | Potency [6] | Potency [7]
26.9% and 12.7%: remaining parasite growth % (stronger effect = lower value) [10]

COC(=O)Nc1nc2ccc(C(=O)c3cccs3)cc2[nH]1
inactive: Potency [1] | outcome [2] | outcome [3] | Potency [4] | Potency [5] | Potency [6] | Potency [7] | max response [8] 22.4% and 23.7%

CC12CC3CC(C)(C1)CC(N)(C3)C2
inactive: Potency [1] | outcome [2] | outcome [3] | Potency [4] | Potency [5] | Potency [6] | Potency [7] | max response [8] 12.5%

Cc1cc(C(C)(C)C)cc(C)c1CC1=NCCN1
inactive: Potency [1] | outcome [2] | outcome [3] | Potency [4] | Potency [5] | Potency [6] | Potency [7] | max response [8] 3.97% and -5.84%

CCCNCC(O)COc1ccccc1C(=O)CCc1ccccc1 (stereo not drawn)
active: Potency [8] 3.16 µM and 1.78 µM
inactive: Potency [1] | outcome [2] | outcome [3] | Potency [4] | Potency [5] | Potency [6] | Potency [7]

CN(C)C(=N)N=C(N)N
inactive: Potency [11] | outcome [9] | max response [8] 1.21% and -1.21%
104%: remaining parasite growth % (stronger effect = lower value) [10]

Clc1ccccc1C(c1ccccc1)(c1ccccc1)n1ccnc1
active: Potency [8] 2.51 µM and 2.09 µM
inactive: Potency [1] | outcome [2] | outcome [3] | Potency [4] | Potency [5] | Potency [6] | Potency [7]

Fc1ccc([C@@H]2CCNC[C@H]2COc2ccc3c(c2)OCO3)cc1
inactive: Potency [1] | outcome [2] | outcome [3] | Potency [4] | Potency [5] | Potency [6] | Potency [7]
active: Potency [8] 12.6 µM and 1.12 µM

COc1cc2nc(N(C)CCCNC(=O)C3CCCO3)nc(N)c2cc1OC (stereo not drawn)
inactive: Potency [1] | outcome [2] | outcome [3] | Potency [4] | Potency [5] | Potency [6] | Potency [7] | max response [8] 19.8% and 12.7%

CN1CCN(CCCN2c3ccccc3Sc3ccc(Cl)cc32)CC1
inactive: Potency [1] | outcome [2] | outcome [3] | Potency [4] | Potency [5] | Potency [6] | Potency [7]

NC(=O)NO
inactive: Potency [1] | outcome [2] | outcome [3] | Potency [4] | Potency [5] | Potency [6] | Potency [7] | max response [8] -4.54% and 19.4%

COc1cc2nc(N3CCN(C(=O)c4ccco4)CC3)nc(N)c2cc1OC
inactive: Potency [1] | outcome [2] | outcome [3] | Potency [4] | Potency [5] | Potency [6] | Potency [7]
active: Potency [8] 11.2 µM

NC(=O)OCC(COC(N)=O)c1ccccc1
inactive: Potency [1] | outcome [2] | outcome [3] | Potency [4] | Potency [5] | Potency [6] | Potency [7] | max response [8] 0.706% and 21.3%

CC[C@@]1(O)C(=O)OCc2c1cc1n(c2=O)Cc2cc3c(CN(C)C)c(O)ccc3nc2-1
inactive: outcome [9] | max response [8] 27.1% and 13.5%
11.5%: remaining parasite growth % (stronger effect = lower value) [10]

Cc1cc(C(C)(C)C)c(O)c(C)c1CC1=NCCN1
inactive: Potency [1] | outcome [2] | outcome [3] | Potency [4] | Potency [5] | Potency [6] | Potency [7] | max response [8] -1.21% and 27.5%

O=C1N(c2ccccc2)c2ccccc2C1(Cc1ccncc1)Cc1ccncc1
inactive: Potency [1] | outcome [2] | outcome [3] | Potency [4] | Potency [5] | Potency [6] | Potency [7] | max response [8] -4.76% and 23.2%
